For orientation: AC50 means the midpoint of the concentration-response curve, whichever way the signal moves.

SMILES strings stand for the structures. The source made the active and inactive calls. Rule for the calls: active = hit-call score of the fitted dose curve at least 0.9, where 1 is the maximum; inactive = score below 0.9.

These results are taken from PubChem BioAssay (EPA / NIEHS).

What all share (conditions): mRNA level, 48 h; actives raise or lower the signal
Read-out in assay [1]: Potassium channel subfamily K member 1 (KCNK1), KCNK1 (gene 3775)
Briefly: LTEA_HepaRG_KCNK1: Life Technologies and Expression Analysis (LTEA) Assay for Potassium channel subfamily K member 1 (KCNK1) using HepaRG (AID 2283511). In short, it runs like this:
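HepaRG, 48 h exposure, 8-pt half-log series top 100 uM, 0.5% DMSO vehicle, duplicates. Readout: KCNK1 transcript by qRT-PCR (Fluidigm array), housekeeping-normalized; bidirectional curve fit relative to DMSO baseline.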

Read-out in assay [2]: Keratin 19 (KRT19), KRT19 (gene 3880)
The assay is described as follows: LTEA_HepaRG_KRT19: Life Technologies and Expression Analysis (LTEA) Assay for Keratin 19 (KRT19) using HepaRG (AID 2283512). In short, it runs like this:
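KRT19 transcript levels, measured by Fluidigm qRT-PCR against three housekeeping genes, are fitted for gain or loss of signal relative to DMSO. Human HepaRG cells receive test chemicals (top 100 uM, half-log steps, 0.5% DMSO) for 48 hours.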

Read-out in assay [3]: JUN Transcription Factor, JUN (gene 3725)
Briefly: LTEA_HepaRG_JUN: Life Technologies and Expression Analysis (LTEA) Assay for JUN Transcription Factor using HepaRG (AID 2283513). In short, it runs like this:
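HepaRG, 48 h exposure, 8-pt half-log series top 100 uM, 0.5% DMSO, duplicate. JUN mRNA by qRT-PCR (Fluidigm), housekeeping-normalized (ACTB/GAPDH/POLR2A); bidirectional curve fit vs DMSO baseline.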

Read-out in assay [4]: Lipase C (LIPC), LIPC (gene 3990)
Briefly: LTEA_HepaRG_LIPC: Life Technologies and Expression Analysis (LTEA) Assay for Lipase C (LIPC) using HepaRG (AID 2283514). In short, it runs like this:
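HepaRG, 48 h exposure, 8-pt half-log series from 100 uM in 0.5% DMSO, duplicates. Readout: LIPC mRNA by Fluidigm qRT-PCR, housekeeping-normalized (ACTB/GAPDH/POLR2A). Gain or loss fitted bidirectionally against DMSO baseline.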

Read-out in assay [5]: Lipoprotein lipase (LPL), LPL (gene 4023)
The assay is described as follows: LTEA_HepaRG_LPL: Life Technologies and Expression Analysis (LTEA) Assay for Lipoprotein lipase (LPL) using HepaRG (AID 2283515). The method, boiled down: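 HepaRG, 48 h exposure, 8-pt half-log dilutions from 100 uM, 0.5% DMSO vehicle, duplicates; qRT-PCR (Fluidigm array) of LPL mRNA vs housekeeping genes; bidirectional curve fit relative to DMSO baseline.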

Read-out in assay [6]: MicroRNA 122 (MIR122), gene 406906
The assay is described as follows: LTEA_HepaRG_MIR122: Life Technologies and Expression Analysis (LTEA) Assay for MicroRNA 122 (MIR122) using HepaRG (AID 2283516). Note: the transcript read is the microRNA miR-122. The method, boiled down:
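qRT-PCR read-out (TaqMan, Fluidigm array), normalized to three housekeeping genes; HepaRG cells dosed 48 h at 8 concentrations up to 100 uM in 0.5% DMSO, duplicate; gain or loss fitted against DMSO baseline.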

Read-out in assay [7]: matrix metalloproteinase-10 (MMP10), MMP10 (gene 4319)
The assay is described as follows: LTEA_HepaRG_MMP10: Life Technologies and Expression Analysis (LTEA) Assay for matrix metalloproteinase-10 (MMP10) using HepaRG (AID 2283517). The method, boiled down:
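Transcript levels come from Fluidigm qRT-PCR normalized to three housekeeping genes, with curves fitted bidirectionally against 0.5% DMSO. Human HepaRG cells were dosed for 48 hours at concentrations up to 100 uM.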

Read-out in the next assay: MYC, MYC (gene 4609)
Briefly: LTEA_HepaRG_MYC: Life Technologies and Expression Analysis (LTEA) Assay for MYC using HepaRG (AID 2283518). The method, boiled down:
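HepaRG, ~100,000 cells/well, collagen I; 48 h plating; serum-free induction medium; 48 h dosing, duplicate, 100 uM top, half-log, 0.5% DMSO; total RNA → qRT-PCR MYC; gain/loss fit vs DMSO.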

Read-out in assay [8]: matrix metalloproteinase-3 (MMP3), MMP3 (gene 4314)
Briefly: LTEA_HepaRG_MMP3: Life Technologies and Expression Analysis (LTEA) Assay for matrix metalloproteinase-3 (MMP3) using HepaRG (AID 2283519). The method, boiled down: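 qRT-PCR read-out of MMP3 mRNA (normalised to three housekeeping genes) in HepaRG liver cells after 48 h chemical exposure; 8-point half-log series, top 100 uM, 0.5% DMSO vehicle. Bidirectional curve fitting against DMSO baseline.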

Read-out in assay [9]: Paternally Expressed 10 (PEG10), PEG10 (gene 23089)
Briefly: LTEA_HepaRG_PEG10: Life Technologies and Expression Analysis (LTEA) Assay for Paternally Expressed 10 (PEG10) using HepaRG (AID 2283520).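 For AC50: differentiated HepaRG human liver cells in serum-free induction medium with 0.5% DMSO; PEG10 transcript by qRT-PCR normalised to ACTB GAPDH and POLR2A.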 The method, boiled down:
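qRT-PCR read-out: PEG10 mRNA normalised to three housekeeping genes, fitted bidirectionally against 0.5% DMSO vehicle. HepaRG cells received test chemicals for 48 h in serum-free induction medium, 8 points, top 100 uM, half-log steps.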

Read-out in assay [10]: Nuclear factor NF-kappa-B p105 subunit (Homo sapiens) (UniProt P19838)
The assay is described as follows: LTEA_HepaRG_NFKB1: Life Technologies and Expression Analysis (LTEA) Assay for Nuclear Factor Kappa B Subunit 1 (NFKB1) using HepaRG (AID 2283521).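 Note: differentiated human HepaRG liver cells in serum-free induction medium; TaqMan qRT-PCR transcript normalised to ACTB GAPDH and POLR2A housekeeping genes.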 In short, it runs like this: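 HepaRG, 48 h exposure; 8-pt half-log series from 100 uM in 0.5% DMSO; duplicates. Readout: NFKB1 mRNA by qRT-PCR (Fluidigm arrays), housekeeping-normalized. Gain/loss fit vs DMSO baseline.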

Read-out in assay [11]: Protein phosphatase 2A (PPP2R4), PTPA (gene 5524)
The assay is described as follows: LTEA_HepaRG_PPP2R4: Life Technologies and Expression Analysis (LTEA) Assay for Protein phosphatase 2A (PPP2R4) using HepaRG (AID 2283522). The method, boiled down: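 HepaRG, 48 h exposure, 8-pt half-log series from 100 uM, 0.5% DMSO vehicle, duplicates. Readout: PPP2R4 mRNA, Fluidigm qRT-PCR, housekeeping-normalized. Bidirectional curve fit vs DMSO baseline.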

Read-out in assay [12]: Phosphatase and tensin (PTEN), PTEN (gene 5728)
Briefly: LTEA_HepaRG_PTEN: Life Technologies and Expression Analysis (LTEA) Assay for Phosphatase and tensin (PTEN) using HepaRG (AID 2283523). The method, boiled down:
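HepaRG, 48 h exposure, 8-pt half-log series from 100 uM top, 0.5% DMSO vehicle, duplicates. Readout: Fluidigm qRT-PCR of PTEN transcript; housekeeping normalization (ACTB, GAPDH, POLR2A). Gain or loss fitted relative to DMSO baseline.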

Read-out in assay [13]: Pyruvate Dehydrogenase Kinase 4 (PDK4), PDK4 (gene 5166)
The assay is described as follows: LTEA_HepaRG_PDK4: Life Technologies and Expression Analysis (LTEA) Assay for Pyruvate Dehydrogenase Kinase 4 (PDK4) using HepaRG (AID 2283525). The method, boiled down:
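HepaRG (human liver line), 48 h chemical exposure, 8-pt half-log CRC top 100 uM, 0.5% DMSO vehicle, duplicates. Readout: TaqMan qRT-PCR of PDK4 mRNA, housekeeping-normalized; gain/loss fit relative to DMSO baseline.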

Read-out in assay [14]: NAD(P)H dehydrogenase [quinone] 1 (NQO1), NQO1 (gene 1728)
Briefly: LTEA_HepaRG_NQO1: Life Technologies and Expression Analysis (LTEA) Assay for NAD(P)H dehydrogenase [quinone] 1 (NQO1) using HepaRG (AID 2283526). In short, it runs like this: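 qRT-PCR read-out (Fluidigm TaqMan), normalized to three housekeeping genes, after 48 h chemical exposure of HepaRG cells. Concentrations: eight points, top 100 uM, half-log steps, 0.5% DMSO vehicle. Gain or loss of signal fitted relative to DMSO.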

Read-out in assay [15]: Nuclear factor erythroid 2-related factor 2 (Homo sapiens) (UniProt Q16236)
The assay is described as follows: LTEA_HepaRG_NFE2L2: Life Technologies and Expression Analysis (LTEA) Assay for Nuclear factor erythroid 2-related factor 2 (NFE2L2) Transcription Factor using HepaRG (AID 2283527).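 For outcome: TaqMan qRT-PCR transcript level normalised to ACTB GAPDH and POLR2A housekeeping genes.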 The method, boiled down: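 HepaRG, 48 h dosing, 8-pt half-log series from 100 uM in 0.5% DMSO, duplicates. Read-out: NFE2L2 mRNA by qRT-PCR (ACTB/GAPDH/POLR2A normalization). Bidirectional curve fit vs DMSO baseline.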

Read-out in assay [16]: succinate dehydrogenase complex iron sulfur subunit B (SDHB), SDHB (gene 6390)
The assay is described as follows: LTEA_HepaRG_SDHB: Life Technologies and Expression Analysis (LTEA) Assay for succinate dehydrogenase complex iron sulfur subunit B (SDHB) using HepaRG (AID 2283528). The method, boiled down:
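Readout is SDHB transcript level by qRT-PCR, normalised to three housekeeping genes and fitted bidirectionally against 0.5% DMSO vehicle. Human HepaRG cells were treated for 48 h at up to 100 uM.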

Read-out in assay [17]: Signal transducer and activator of transcription 3 (Homo sapiens) (UniProt P40763)
The assay is described as follows: LTEA_HepaRG_STAT3: Life Technologies and Expression Analysis (LTEA) Assay for Signal transducer and activator of transcription (STAT3) using HepaRG (AID 2283529). In short, it runs like this:
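HepaRG, 48 h exposure, 8-pt half-log series (top 100 uM), 0.5% DMSO vehicle, duplicates. Readout: STAT3 transcript by Fluidigm qRT-PCR, housekeeping-normalized; bidirectional fit vs DMSO baseline.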

Read-out in assay [18]: solute carrier (SLC22A1), SLC22A1 (gene 6580)
The assay is described as follows: LTEA_HepaRG_SLC22A1: Life Technologies and Expression Analysis (LTEA) Assay for solute carrier (SLC22A1) using HepaRG (AID 2283524). In short, it runs like this: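 qRT-PCR readout (TaqMan, Fluidigm arrays) of SLC22A1 transcript, normalized to three housekeeping genes; bidirectional curve fit relative to 0.5% DMSO vehicle. Differentiated human HepaRG cells, 48 h chemical exposure, top concentration 100 uM, half-log steps, eight points.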

Chain of Nuclear factor erythroid 2-related factor 2 (Homo sapiens) (Q16236 whole entry, looked up): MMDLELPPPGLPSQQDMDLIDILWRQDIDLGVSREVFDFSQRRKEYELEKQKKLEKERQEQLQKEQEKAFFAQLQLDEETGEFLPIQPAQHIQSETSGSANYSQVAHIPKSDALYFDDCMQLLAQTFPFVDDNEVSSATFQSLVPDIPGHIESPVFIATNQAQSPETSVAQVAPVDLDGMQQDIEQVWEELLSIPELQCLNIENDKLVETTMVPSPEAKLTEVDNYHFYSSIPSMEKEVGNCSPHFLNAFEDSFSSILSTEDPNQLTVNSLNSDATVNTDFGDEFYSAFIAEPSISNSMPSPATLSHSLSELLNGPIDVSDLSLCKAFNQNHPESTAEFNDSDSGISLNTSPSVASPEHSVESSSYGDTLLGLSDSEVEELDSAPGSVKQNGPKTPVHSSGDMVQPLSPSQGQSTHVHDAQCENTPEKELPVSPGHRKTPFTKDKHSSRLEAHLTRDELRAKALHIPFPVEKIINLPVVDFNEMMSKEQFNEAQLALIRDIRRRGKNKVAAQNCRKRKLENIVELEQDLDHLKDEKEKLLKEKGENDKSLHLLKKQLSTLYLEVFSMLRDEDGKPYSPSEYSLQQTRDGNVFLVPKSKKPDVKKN
Chain of Signal transducer and activator of transcription 3 (Homo sapiens) (P40763 whole entry, looked up): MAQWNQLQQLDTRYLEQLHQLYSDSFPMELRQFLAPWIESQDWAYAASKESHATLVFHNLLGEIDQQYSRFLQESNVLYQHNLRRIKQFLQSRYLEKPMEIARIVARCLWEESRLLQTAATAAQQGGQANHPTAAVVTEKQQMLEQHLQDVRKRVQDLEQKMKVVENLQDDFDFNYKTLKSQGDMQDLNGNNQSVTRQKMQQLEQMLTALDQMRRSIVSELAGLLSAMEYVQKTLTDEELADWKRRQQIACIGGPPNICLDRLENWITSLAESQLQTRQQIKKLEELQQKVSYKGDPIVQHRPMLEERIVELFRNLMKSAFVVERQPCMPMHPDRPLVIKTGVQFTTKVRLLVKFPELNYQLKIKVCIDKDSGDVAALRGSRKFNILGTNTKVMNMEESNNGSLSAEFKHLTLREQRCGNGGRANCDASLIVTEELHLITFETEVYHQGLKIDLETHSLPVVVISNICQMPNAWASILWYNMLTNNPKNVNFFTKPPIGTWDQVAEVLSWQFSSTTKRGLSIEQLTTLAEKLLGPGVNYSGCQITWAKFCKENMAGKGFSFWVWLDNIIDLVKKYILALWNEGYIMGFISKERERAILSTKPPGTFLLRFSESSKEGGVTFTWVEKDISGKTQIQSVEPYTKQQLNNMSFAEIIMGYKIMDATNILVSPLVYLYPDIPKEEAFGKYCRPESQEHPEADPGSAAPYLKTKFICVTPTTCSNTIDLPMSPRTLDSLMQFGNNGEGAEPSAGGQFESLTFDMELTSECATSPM
Chain of Nuclear factor NF-kappa-B p105 subunit (Homo sapiens) (P19838 whole entry, looked up): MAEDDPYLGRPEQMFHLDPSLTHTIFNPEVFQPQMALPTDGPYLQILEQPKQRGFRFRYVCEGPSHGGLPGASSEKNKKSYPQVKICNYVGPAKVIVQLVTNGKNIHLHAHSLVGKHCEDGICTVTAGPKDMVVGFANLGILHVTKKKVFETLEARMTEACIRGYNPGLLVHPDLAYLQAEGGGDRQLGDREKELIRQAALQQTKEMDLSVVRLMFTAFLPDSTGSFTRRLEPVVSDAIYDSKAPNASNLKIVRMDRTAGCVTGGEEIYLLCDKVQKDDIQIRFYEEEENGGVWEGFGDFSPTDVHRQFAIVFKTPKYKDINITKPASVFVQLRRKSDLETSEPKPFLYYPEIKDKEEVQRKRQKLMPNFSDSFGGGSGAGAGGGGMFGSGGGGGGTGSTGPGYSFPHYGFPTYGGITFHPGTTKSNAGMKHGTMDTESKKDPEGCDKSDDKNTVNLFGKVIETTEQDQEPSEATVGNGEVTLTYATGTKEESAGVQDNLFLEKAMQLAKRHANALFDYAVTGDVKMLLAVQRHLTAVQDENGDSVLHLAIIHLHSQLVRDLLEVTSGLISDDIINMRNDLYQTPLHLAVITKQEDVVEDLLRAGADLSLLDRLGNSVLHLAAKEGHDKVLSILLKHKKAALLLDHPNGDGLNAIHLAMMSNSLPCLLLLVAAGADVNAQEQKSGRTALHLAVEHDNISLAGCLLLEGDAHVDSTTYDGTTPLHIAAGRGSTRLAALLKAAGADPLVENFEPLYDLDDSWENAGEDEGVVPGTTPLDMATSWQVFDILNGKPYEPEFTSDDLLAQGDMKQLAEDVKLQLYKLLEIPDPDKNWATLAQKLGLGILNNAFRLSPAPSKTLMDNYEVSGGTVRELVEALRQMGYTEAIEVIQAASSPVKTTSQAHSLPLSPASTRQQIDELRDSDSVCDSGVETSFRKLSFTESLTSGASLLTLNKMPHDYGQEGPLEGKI

Turning to `CCCC(=NOCC)C1=C(O)CC(CC(C)SCC)CC1=O` (stereo unspecified), the compound was classed as inactive in assay [1], in [2], in assay [3], in assay [4], in [5] and in assay [6]. Besides, the outcome is “inactive” in [7]; “inactive” in the assay with MYC, MYC (gene 4609); “inactive” in assay [8]; “inactive” in [9]; “inactive” in assay [10]; “inactive” in [11]. Also, the result in [12], in [13], in assay [14], in assay [15], in assay [16] and in assay [17] was inactive.
Turning to `COC(=O)N(C(=O)N1CO[C@@]2(C(=O)OC)Cc3cc(Cl)ccc3C2=N1)c1ccc(OC(F)(F)F)cc1`, the outcome is “inactive” in [1]; “inactive” in assay [3]; “inactive” in assay [7]; “inactive” with MYC, MYC (gene 4609); “inactive” in assay [8]; “inactive” in [11]. In addition, the outcome in assay [12], in assay [14], in [16] and in assay [17] was inactive. In addition, the AC50 in assay [2] was 16.9 µM (active); in assay [4], 40 µM (active); in assay [5], 2.97 µM (active); in assay [6] it was 40 µM (active); in assay [9] it was 20.5 µM (active); in assay [13] it was 40 µM (active). Further, the concentration at half-maximal activity (AC50) in assay [15] was 10 µM (active).
On to `CCOP(=S)(OCC)Oc1nc(Cl)n(C(C)C)n1`, for which the outcome in [1], in assay [2], in [3], in assay [4], in [6] and in assay [7] was inactive. Also, the compound was called inactive in [8], in assay [9], in [10], in assay [11], in assay [12] and in assay [14]. Moreover, the compound was called inactive in assay [15], in assay [16] and in assay [17]. In addition, the AC50 in assay [5] is 64.7 µM (active); in assay [13] it was 1.82 µM (active).
With `CC(C)C1(C)N=C(c2ncccc2C(=O)O)NC1=O` (stereo unspecified), the compound was called inactive in [1], in assay [3], in [4], in assay [5], in assay [6] and in [7]. In addition, the compound was classed as inactive in assay [8], in assay [9], in assay [11], in assay [12], in assay [13] and in [14]. Besides, the compound was classed as inactive in assay [15], in assay [16] and in assay [17].
As for `Nc1c(Cl)c(F)nc(OCC(=O)O)c1Cl`, the result in [1], in [2], in assay [3], in assay [4], in assay [5] and in [6] was inactive. Besides, the compound was classed as inactive in [7], in [8], in assay [9], in assay [10], in [11] and in assay [12]. In addition, the call in assay [18], in [13], in [14], in assay [15], in assay [16] and in [17] was inactive.
As to `COP(=O)(OC)O/C(C)=C/C(=O)N(C)C`, the result in [1], in [2], in [3], in assay [4], in assay [5] and in assay [6] was inactive. The outcome in assay [7] is “inactive”; in the assay with MYC, MYC (gene 4609), “inactive”; in assay [8], “inactive”; in assay [9], “inactive”; in assay [10], “inactive”; in assay [11], “inactive”. The outcome in assay [12], in assay [13], in assay [14], in [15], in assay [16] and in assay [17] was inactive.
Turning to `CC1(C)C(C(=O)OC(C#N)c2cccc(Oc3ccccc3)c2)C1(C)C` (stereo unspecified), the compound was classed as inactive in [1], in assay [2], in assay [3], in assay [4], in assay [5] and in [6]. The compound was classed as inactive in [7], in assay [8], in assay [9], in assay [10], in [11] and in [12]. Further, the compound was called inactive in [18], in [13], in [14], in assay [15], in [16] and in [17].
